From PubChem BioAssay (NCATS)
Records with an inconclusive call do not appear. Activity calls are given as the source filed them. The call rests on the fitted dose curve; in most records, active means well fitted cell-killing curve with a large enough effect; inconclusive means small, poorly fitted or top-dose-only effect, or effect the other way; inactive means no such curve, though single readings can be large or run the other way.

experiment: Quantitative High-Throughput drug screen in 47 multiple myeloma cell lines against the NCATS MIPE library collection: OPM2_DSMZ cell viability assay (AID 1919872); conditions: OPM2 myeloma viability, CellTiter-Glo ATP luminescence, 48 h; series mostly up to 45.8 µM; viability (% of DMSO): at the top concentration; further: nearly all actives have a fitted effect of over 30% in size
Source text: PI: Beverly A. Mock Ph.D.
Laboratory of Cancer Biology and Genetics,
Center for Cancer Research, National Cancer Institute,
National Institute of Health, Bethesda, Maryland
Drug resistance and disease progression are common in multiple myeloma (MM) patients, underscoring the need for new therapeutic combinations. […] We hypothesized that effective combinations would reduce MYC expression and enhance p16 activity. […] These preclinical data identify potentially useful drug combinations for evaluation in drug-resistant MM and reveal potential mechanisms of combined drug sensitivity.
Described herein is the primary MIPE qHTS used to cherrypick compounds. Validated compounds were then further tested for potential synergistic activiy.
[1] Peat TJ, Gaikwad SM, Dubois W, Gyabaah-Kessie N, Zhang S, Gorjifard S, Phyo Z, Andres M, Hughitt VK, Simpson RM, Miller MA, Girvin AT, Taylor A, Williams D, D'Antonio N, Zhang Y, Rajagopalan A, Flietner E, Wilson K, Zhang X, Shinn P, Klumpp-Thomas C, McKnight C, Itkin Z, Chen L, Kazandijian D, Zhang J, Michalowski AM, Simmons JK, Keats J, Thomas CJ, Mock BA. Drug combinations identified by high-throughput screening promote cell cycle transition and upregulate Smad pathways in myeloma. Cancer Lett. 2023 Aug 1;568:216284. doi: 10.1016/j.canlet.2023.216284. Epub 2023 Jun 24. PMID: 37356470; PMCID: PMC10408729.
SEQUENCE No. (e.g., 1, 2, 3, etc.); […] (e.g., Cells, Incubation, Reagent, etc.); VALUE and DESCRIPTION.
1; Cells; 5 uL; white, solid bottom 1536-well Greiner assay plate.
2; Compounds; 23 nL; Kalypsis pin tool (Wako USA) equipped with a 1536-well pin head to transfer to the assay plates.
3; Incubation; 48 hours; 37C incubation.
4; Reagent;5uL; CellTiter Glo (Promega).
5; Detector; 425V; Luminescence; Viewlux PerkinElmer.
NOTES (numbers refer to Sequence numbers above)
1. The cell-based screening methods employed in this study were like those previously published. Briefly, the corresponding myeloma cell lines were screened in 1,536-well plates with 500 cells, 5-uL per well for inhibition of cell viability (assessed by measuring ATP levels with CellTiterGlo).
2. NCATS MIPE 4.0 library of approved and investigational drugs were added using the Kalypsis pin tool. Wells treated with DMSO only for 100% viability and media only wells for 0% viability were used as controls.
3. The assay plates were covered and incubated for 48 hours in a 37C, 5% CO2 incubator with controlled humidity.
4. After 48 hours, CellTilter-GloTM luminescent substrate mix (Promega) reagent was added to the assay plate and plates we incubated for 5 min at room temperature.
5. Signal was measured as median relative luminescence units on a ViewLux (PerkinElmer) multiplate reader.
[1] Heske CM, Davis MI, Baumgart JT, Wilson K, Gormally MV, Chen L, Zhang X, Ceribelli M, Duveau DY, Guha R, Ferrer M, Arnaldez FI, Ji J, Tran HL, Zhang Y, Mendoza A, Helman LJ, Thomas CJ. Matrix Screen Identifies Synergistic Combination of PARP Inhibitors and Nicotinamide Phosphoribosyltransferase (NAMPT) Inhibitors in Ewing Sarcoma. Clin Cancer Res. 2017 Dec 1;23(23):7301-7311. doi: 10.1158/1078-0432.CCR-17-1121. Epub 2017 Sep 12. PMID: 28899971; PMCID: PMC6636827.
Potency means the concentration at half of the fitted maximal effect.

| SMILES | viability (% of DMSO) | Potency |
| --- | --- | --- |
| CC(=O)N[C@@H]1[C@H](O[C@@H]2c3ccc(c(Cl)c3)Oc3cc4cc(c3O[C@H]3O[C@H](CO)[C@@H](O)[C@H](O)[C@H]3NC(=O)CCCCCCCC(C)C)Oc3ccc(cc3Cl)C[C@H]3NC(=O)[C@H](N)c5ccc(O)c(c5)Oc5cc(O)cc(c5)[C@H](NC3=O)C(=O)N[C@H]4C(=O)N[C@H]3C(=O)N[C@@H]2C(=O)N[C@@H](C(=O)O)c2cc(O)cc(O[C@H]4O[C@H](CO)[C@@H](O)[C@H](O)[C@H]4O)c2-c2cc3ccc2O)O[C@H](CO)[C@@H](O)[C@@H]1O | 110% (inactive) |  |
| COc1cccc2c1C(=O)c1c(O)c3c(c(O)c1C2=O)C[C@@](O)(C(C)=O)C[C@H]3O[C@H]1C[C@H](N)[C@H](O)[C@H](C)O1 |  | 0.166 µM (active) |
| CC(C=CC=C(C)C=CC1=C(C)CCCC1(C)C)=CC=CC=C(C)C=CC=C(C)C=CC1=C(C)CCCC1(C)C | 87.2% (inactive) |  |
| CCCCCCCCCCCCc1ccc(S(=O)(=O)Nc2nncs2)cc1 | 91.8% (inactive) |  |
| CC1(C)O[C@@H]2C[C@H]3[C@@H]4CCC5=CC(=O)C=C[C@]5(C)[C@@H]4[C@@H](O)C[C@]3(C)[C@]2(C(=O)CO)O1 | 110% (inactive) |  |
| CCc1ccc(C(=O)Nc2cc(CN3CCN(C)CC3)cc(C(F)(F)F)c2)cc1C#Cc1cnc2ccnn2c1 |  | 14.8 µM (active) |
| CC(C)(O)Cn1c(NC(=O)c2ccc(-c3cn[nH]c3)s2)nc2cc(CN3CCOCC3)ccc21 |  | 2.35 µM (active) |
| CC(=O)N[C@H]1[C@@H]([C@H](O)[C@H](O)CO)OC(C(=O)O)=C[C@@H]1N=C(N)N | 125% (inactive) |  |
| O=C(O)[C@H](CC(=O)N1C[C@@H]2CCCC[C@H]2C1)Cc1ccccc1 | 106% (inactive) |  |
| C=CC(=O)Nc1ccc2ncnc(Nc3ccc(OCc4cccc(F)c4)c(Cl)c3)c2c1 |  | 1.05 µM (active) |
| COc1cc(C=CC(=O)CC(=O)C=Cc2ccc(O)c(OC)c2)ccc1O |  | 21.5 µM (active) |
| Nc1nc(=O)n([C@H]2CSC(CO)O2)cc1F (stereo not given in full) | 103% (inactive) |  |
| CC(=O)O[C@@]12CO[C@H]1C[C@H](O)[C@@]1(C)C(=O)[C@H](O)C3=C(C)[C@@H](OC(=O)C(O)[C@@H](NC(=O)OC(C)(C)C)c4ccccc4)C[C@@](O)([C@@H](OC(=O)c4ccccc4)[C@@H]21)C3(C)C (stereo not given in full) | 16.5% (inactive) |  |
| CN(C)c1ccc2cc(C(=O)N[C@@H](CCCN=C(N)CCl)C(=O)NCc3ccccc3)ccc2c1 |  | 18.7 µM (active) |
| COc1cccc2c1C(=O)c1c(O)c3c(c(O)c1C2=O)C[C@@](O)(C(=O)CO)C[C@H]3O[C@H]1C[C@H](N)[C@H](O)[C@H](C)O1 |  | 1.18 µM (active) |
| COc1ccc2cc([S+]([O-])Cc3ncc(C)c(OC)c3C)nc2c1 | 115% (inactive) |  |
| CN[C@@H]1C[C@H]2O[C@@](C)([C@H]1OC)n1c3ccccc3c3c4c(c5c6ccccc6n2c5c31)C(=O)N[C@H]4O |  | 1.05 µM (active) |
| CC(=O)OCC(=O)[C@@]12N=C(C)O[C@H]1C[C@H]1[C@@H]3CCC4=CC(=O)C=C[C@]4(C)[C@@H]3[C@@H](O)C[C@@]12C | 104% (inactive) |  |
| O=C(C=Cc1ccc(CN(CCO)CCc2c[nH]c3ccccc23)cc1)NO |  | 0.209 µM (active) |
| Cn1cnc(=N)c2[nH]cnc21 |  | 0.235 µM (active) |

| SMILES | viability (% of DMSO) | Potency |
| --- | --- | --- |
| CC1(C)[C@H](O[C@H]2O[C@H](C(=O)O)[C@@H](O)[C@H](O)[C@H]2O[C@@H]2O[C@H](C(=O)O)[C@@H](O)[C@H](O)[C@H]2O)CC[C@@]2(C)[C@H]1CC[C@]1(C)[C@H]2C(=O)C=C2[C@H]3C[C@@](C)(C(=O)O)CC[C@]3(C)CC[C@]21C | 123% (inactive) |  |
| COc1cc2c(Nc3ccc(Cl)c(Cl)c3F)ncnc2cc1OCC1C[C@@H]2CN(C)C[C@H]2C1 |  | 20.9 µM (active) |
| O=C(Nc1cccc(Nc2ncc(Br)c(NCCc3cnc[nH]3)n2)c1)N1CCCC1 |  | 4.18 µM (active) |
| CCN(C(=O)c1c(O)c2c(Cl)cccc2n(C)c1=O)c1ccccc1 | 102% (inactive) |  |
| CC(C)(O)CC[C@@H](O)[C@](C)(O)[C@H]1CC[C@@]2(O)C3=CC(=O)[C@@H]4C[C@@H](O)[C@@H](O)C[C@]4(C)[C@@H]3CC[C@]12C | 107% (inactive) |  |
| CON=C(C(=O)N[C@@H]1C(=O)N2C(C(=O)O)=C(Cn3ccc(=N)n3CCO)CS[C@H]12)c1csc(N)n1 | 96.9% (inactive) |  |
| COC(=O)[C@@H]1CC2=CC(=O)CC[C@]2(C)[C@@]23O[C@@H]2C[C@@]2(C)[C@H](CC[C@@]24CCC(=O)O4)[C@@H]13 | 112% (inactive) |  |
| CC(=O)OC[C@@H]1O[C@@H](n2ccc(=O)[nH]c2=O)[C@H](OC(C)=O)[C@H]1OC(C)=O | 103% (inactive) |  |
| COc1cc2c(cc1O)CCC1C2CC[C@@]2(C)C1CC[C@@H]2O (stereo not given in full) |  | 3.72 µM (active) |
| O=C(C=CC=Cc1ccc2c(c1)OCO2)N1CCCCC1 | 110% (inactive) |  |
| COc1cccc2c1C(=O)c1c(O)c3c(c(O)c1C2=O)C[C@@](O)(C(=O)CO)C[C@@H]3O[C@H]1C[C@H](N)[C@H](OC2CCCCO2)[C@H](C)O1 (stereo not given in full) |  | 16.6 µM (active) |
| NC(=O)Nc1sc(-c2ccc(F)cc2)cc1C(N)=O |  | 18.7 µM (active) |
| C[C@@H](Oc1ccc2[nH]nc(C=Cc3cnn(CCO)c3)c2c1)c1c(Cl)cncc1Cl |  | 0.296 µM (active) |
| COC1=C(OC)C(=O)C(CC=C(C)CCC=C(C)CCC=C(C)CCC=C(C)CCC=C(C)CCC=C(C)CCC=C(C)CCC=C(C)CCC=C(C)CCC=C(C)C)=C(C)C1=O | 115% (inactive) |  |
| CCOC(=O)C1=C(C)NC(=S)NC1c1cccc(O)c1 (stereo not given) |  | 0.105 µM (active) |
| CCc1c(O)cc(O)c(C(=O)c2ccc(OCCN3CCOCC3)c(OC)c2)c1CC(=O)N(CCOC)CCOC |  | 1.05 µM (active) |
| CC(C)C[C@H](NC(=O)CNC(=O)c1cc(Cl)ccc1Cl)B1OC(=O)CC(CC(=O)O)(C(=O)O)O1 (stereo not given in full) |  | 0.132 µM (active) |
| OCc1ccccc1O[C@@H]1O[C@H](CO)[C@H](O)[C@H](O)[C@H]1O | 104% (inactive) |  |
| COc1cc(OC)c(NC(=O)Nc2cc(C)on2)cc1Cl | 124% (inactive) |  |
| Cc1ccc(O)c(C(CCN(C(C)C)C(C)C)c2ccccc2)c1 (stereo not given) | 122% (inactive) |  |
